For 40 molecules, growth inhibition results are on record in PubChem BioAssay (NCI).

About 79,000 compounds went through this panel and 15% of them were active in at least one assay; those are over-represented in the sample as a whole. Values without a mark were called inactive. Activity calls are given as the source filed them. Cut-off read from the data, not from the text of the source: active = growth inhibition above about 70%; inactive = the rest.

A short description of assay [1]: NCI Yeast Anticancer Drug Screen. Data for the mec2-1 strain (AID 157). The settings on record: S. cerevisiae mec2-1 strain, at 50.0 µM, active compounds read high. In short, it runs like this:
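Growth inhibition is read against vehicle-treated controls after compound exposure of the mec2-1 yeast strain, which is defective in DNA damage repair or cell cycle control.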

The nature of assay [2]: NCI Yeast Anticancer Drug Screen. Data for the sgs1 mgt1 strain (AID 161).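 Note: 0% = growth of cultures given vehicle only.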 The conditions noted are these: S. cerevisiae sgs1 mgt1 strain, at 50.0 µM, active compounds read high. In short, it runs like this: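 Yeast cells carrying a defined DNA-repair defect were exposed to test compounds. Growth inhibition was measured relative to vehicle-treated controls.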
Assay [3] is described as follows: NCI Yeast Anticancer Drug Screen. Data for the cln2 rad14 strain (AID 165).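 Note: 0% = growth equal to vehicle treated cultures.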 The conditions noted are these: S. cerevisiae cln2 rad14 strain, at 50.0 µM, active compounds read high. The gist of the method: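 Growth inhibition, relative to vehicle-treated controls, is the read-out. The test organism is a yeast strain with defined genetic alterations, cln2 rad14.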
Assay [4] in a line: NCI Yeast Anticancer Drug Screen. Data for the bub3 strain (AID 167). The settings on record: S. cerevisiae bub3 mutant strain, at 50.0 µM, active compounds read high. In short, it runs like this:
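Yeast carrying a defined mutation is treated with each compound, and growth is compared with that of vehicle-exposed cells to give inhibition.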

The nature of assay [5]: NCI Yeast Anticancer Drug Screen. Data for the mlh1 rad18 strain (AID 175). The conditions noted are these: S. cerevisiae mlh1 rad18 strain growth inhibition; at 50.0 µM; active compounds read high. The gist of the method:
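Cells of a genetically altered yeast strain, deficient in DNA damage repair, were treated with compound. Their growth was then compared with that of vehicle-treated cultures to give inhibition.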

As to `COC(=O)c1nc(N)nc(C(=O)OC)c1C(=O)C(C)(C)C`, the growth inhibition in assay [1] was -10.8%; in assay [2], -25.9%; in assay [3], -23.6%; in assay [4], -41.6%; in assay [5], -28.8%.

On to `CCOC(=O)N1C=NC23C(c4ccccc4)C(c4ccccc4)C12C(=O)N(C)C(=O)N3C` (stereo not given), for which the growth inhibition in assay [1] was -9.2%; in assay [2] it was 0.7%; in assay [3], -26.8%; in assay [4] it was -8.35%; in assay [5], -30.9%.

Turning to `CCCC(=O)OCC(C)(C)CC(C)C`, the growth inhibition in assay [1] was -57.9%; in assay [2] it was -10.5%; in assay [3] it was -5.55%; in assay [4], -14.5%; in assay [5], -24.4%.

For `CN1CCN(CCN2C(=O)c3ccccc3C2=O)CC1`, the growth inhibition is 2.65% in assay [1]; -10.5% in assay [2]; -15% in assay [3]; -10.8% in assay [4]; -43.8% in assay [5].

Regarding `CCCCCC(=O)C(C)C1(C(=O)OC)NC(=S)NC(=O)C1C#N` (stereo not given), the growth inhibition in assay [1] was 14.8%; in assay [2], 13.1%; in assay [3], 12.4%; in assay [4] it was -1.9%; in assay [5] it was 17.4%.

Consider `Cc1ccc(NC(=O)CCC(=O)C(C#N)c2ccc(Cl)cc2)cc1C` (stereo not given), for which the growth inhibition in assay [1] is -7.95%; in assay [2] it was 8.55%; in assay [3] it was 4.75%; in assay [4], 8.4%; in assay [5] it was 0.25%.

Regarding `O=C1CC(=C=Nc2ccccc2)C(=O)N1c1ccccc1`, the growth inhibition in assay [1] is 3.85%; in assay [2], 1.7%; in assay [3], -33.5%; in assay [4], -2.2%; in assay [5] it was 19.8%.

In the case of `CC(=O)CC(C)(C)S(=O)(=O)c1ccc(C)cc1`, the growth inhibition in assay [1] is -5.05%; in assay [2] it was 24.4%; in assay [3], -26.4%; in assay [4], 11.8%; in assay [5], 5.05%.

Take `CCCCCCCCCCCCCCCCN1C(=O)c2ccccc2S1(=O)=O`: the growth inhibition in assay [1] was -15.8%; in assay [2] it was -10.5%; in assay [3], 32.5%; in assay [4], -2.2%; in assay [5] it was 5.1%.

`CN(C)S(=O)(=O)N(C)C`: the growth inhibition in assay [1] was 6.4%; in assay [2], 15.4%; in assay [3], 6.1%; in assay [4], -8.45%; in assay [5] it was 26.2%.

Regarding `CC[Si](/C=C(/C)C(C)(C)C)(CC)CC`, the growth inhibition is -21.9% in assay [1]; -7.05% in assay [2]; -34.1% in assay [3]; -8.05% in assay [4]; -5.1% in assay [5].

`CC(=O)OCCCC(=O)Nc1cc([N+](=O)[O-])ccc1OCc1ccccc1`: the growth inhibition in assay [1] was -3.35%; in assay [2] it was 3.45%; in assay [3] it was -6.35%; in assay [4], 5.7%; in assay [5] it was 8.45%.

Regarding `CC(C)(CCC(=O)O)CCC(=O)O`, the growth inhibition was 17.6% in assay [1]; 15.8% in assay [2]; -6.05% in assay [3]; -4% in assay [4]; 36% in assay [5].

For the molecule `O=C(O)CCSCc1ccc(I)cc1`, the growth inhibition was 35.5% in assay [1]; 54% in assay [2]; 34.2% in assay [3]; 47.6% in assay [4]; 37.3% in assay [5].

In the case of `Cc1cccc[n+]1CCC(N)=O`, the growth inhibition was -26.8% in assay [1]; -1.85% in assay [2]; 5.5% in assay [3]; -15.8% in assay [4]; -6.25% in assay [5].

`O=C(Nc1ccc([N+](=O)[O-])c2c1C(=O)c1ccccc1C2=O)c1ccccc1`: the growth inhibition in assay [1] was -12.1%; in assay [2], -5.95%; in assay [3] it was -43.4%; in assay [4], 10.1%; in assay [5], -2.9%.

As for `Nc1nc2c(c(-c3ccc(Cl)cc3)n1)CN(CCCC(=O)O)C2=O`, the growth inhibition was 13.9% in assay [1]; 7.4% in assay [2]; -0.15% in assay [3]; 2.35% in assay [4]; 10.7% in assay [5].

Consider `CC(=O)OCC1OC(Nc2[nH]c(=O)n(C)c(=O)c2C=O)C(OC(C)=O)C(OC(C)=O)C1OC(C)=O` (stereo not given), for which the growth inhibition in assay [1] is 9.4%; in assay [2] it was 6.7%; in assay [3], 9.15%; in assay [4], -0.4%; in assay [5], 3.95%.

As for `CC1=CC(=N/S(=O)(=O)c2ccccc2)/C2CC(C)=C(C)CC2/C1=N\S(=O)(=O)c1ccccc1` (stereo not given), the growth inhibition in assay [1] is 78.6% (active); in assay [2] it was 93% (active); in assay [3], 56.6%; in assay [4], 81.2% (active); in assay [5], 85.3% (active).

With `CC1(C)CC(C)(C)CC(O)(C2(O)CC(C)(C)CC(C)(C)C2)C1`, the growth inhibition is 0.35% in assay [1]; -2.7% in assay [2]; -3% in assay [3]; -5.4% in assay [4]; 9.2% in assay [5].

For the molecule `O=P(O)(OCC(Br)CBr)OCC(Br)CBr` (stereo not given), the growth inhibition in assay [1] is -7.05%; in assay [2], 11.2%; in assay [3], -45%; in assay [4] it was 1.75%; in assay [5] it was 23.8%.

As to `O=C1C2CC3CC(C2)CC1C3`, the growth inhibition in assay [1] was -4.5%; in assay [2], 37%; in assay [3], 9.25%; in assay [4], 6.05%; in assay [5] it was 14.9%.

On to `CCCCCC(=O)Oc1c(C(C)CC)cc([N+](=O)[O-])cc1[N+](=O)[O-]` (stereo not given), for which the growth inhibition in assay [1] is 97% (active); in assay [2], 98.5% (active); in assay [3], 97.7% (active); in assay [4] it was 97.3% (active); in assay [5], 98.2% (active).

For `CCCCCCCCCC(=O)N/N=C\c1cccc2ccccc12`, the growth inhibition is 17.9% in assay [1]; 1.2% in assay [2]; -14.1% in assay [3]; 24.6% in assay [4]; 16.9% in assay [5].

Regarding `CCC(Cl)COP(=O)(CC(Cl)CC)OC(C)P(=O)(OCC(Cl)CC)OCC(Cl)CC` (stereo not given), the growth inhibition in assay [1] is 98.3% (active); in assay [2], 98.7% (active); in assay [3], 97.5% (active); in assay [4] it was 97.2% (active); in assay [5], 98.4% (active).

`CNC(=O)c1ccc[n+](CC(=O)NCc2ccccc2)c1`: the growth inhibition in assay [1] is -11.3%; in assay [2], -15.8%; in assay [3], -2.25%; in assay [4], -1.5%; in assay [5], -15.6%.

With `CCc1ccccc1NC(=O)C1=C(C)NC(C)=C(C(=O)Nc2ccccc2CC)C1c1ccc(NC(C)=O)cc1`, the growth inhibition was 19.8% in assay [1]; 3.25% in assay [2]; 13.6% in assay [3]; 11.4% in assay [4]; -4.25% in assay [5].

In the case of `C=CCN1C(=O)c2ccccc2S1(=O)=O`, the growth inhibition in assay [1] is -2.35%; in assay [2] it was -5.95%; in assay [3], -27.8%; in assay [4] it was -3.15%; in assay [5] it was 3.55%.

Take `CC(=O)OCC1OC(N2C(c3ccccc3)=CC(c3ccco3)C(C#N)=C2S)C(OC(C)=O)C(OC(C)=O)C1OC(C)=O` (stereo not given): the growth inhibition in assay [1] is -11.2%; in assay [2], 13.8%; in assay [3], 12.7%; in assay [4], 2.05%; in assay [5] it was 27.2%.

`NC(=S)NNC(=O)c1ccncc1`: the growth inhibition was -3.1% in assay [1]; 1.8% in assay [2]; 10.4% in assay [3]; 3.75% in assay [4]; 7.05% in assay [5].

Regarding `CC1CCCC(C)(c2ccccc2)/C1=N\Nc1ccc([N+](=O)[O-])cc1[N+](=O)[O-]` (stereo not given), the growth inhibition in assay [1] is 13.9%; in assay [2], 9.65%; in assay [3], 18%; in assay [4], 2.1%; in assay [5] it was 29.9%.

Turning to `O=C1C(O)=CC(=C(c2ccccc2)c2ccccc2)c2cc(Br)ccc21`, the growth inhibition was 26.2% in assay [1]; 44.4% in assay [2]; 8.9% in assay [3]; 11.4% in assay [4]; 34.1% in assay [5].

With `O=C(O)C1C(C2c3ccc(O)cc3Oc3cc(O)ccc32)C2(Cl)C(Cl)=C(Cl)C1(Cl)C2(Cl)Cl` (stereo not given), the growth inhibition in assay [1] is 94.4% (active); in assay [2] it was 96.8% (active); in assay [3], 69.2%; in assay [4], 81.6% (active); in assay [5], 95.3% (active).

`Cc1cc(OCCOC(=O)Nc2ccccc2C(F)(F)F)cc(C)c1Cl`: the growth inhibition in assay [1] was -5.2%; in assay [2] it was -3.35%; in assay [3] it was -44.4%; in assay [4], -3.5%; in assay [5] it was 10.8%.

For the molecule `COc1cc(C(O)CCBr)c(OC)cc1C` (stereo not given), the growth inhibition in assay [1] was -19.8%; in assay [2], -20.2%; in assay [3] it was -0.85%; in assay [4] it was -1.4%; in assay [5], 19.9%.

For `CCCCCCCCCCCC[N+]1(C)CCS(=O)CC1` (stereo not given), the growth inhibition was 84.3% (active) in assay [1]; 80% (active) in assay [2]; 70.7% (active) in assay [3]; 63.4% in assay [4]; 85.3% (active) in assay [5].

For `COc1cc(C(=O)O)c(Br)c(OC)c1OC`, the growth inhibition was 20.1% in assay [1]; 2.55% in assay [2]; -12.7% in assay [3]; 42.9% in assay [4]; 1% in assay [5].

Take `CCN(CC)CCCC(C)Nc1nccc(/C=C/c2ccc(Cl)cc2)n1` (stereo not given): the growth inhibition in assay [1] is 16.3%; in assay [2], 28.9%; in assay [3] it was -1.1%; in assay [4], 14%; in assay [5], 41.7%.

As to `N#CC1=CNc2ccccc2N=C1N`, the growth inhibition in assay [1] was -4.75%; in assay [2], 28.4%; in assay [3], 8.55%; in assay [4], 28.2%; in assay [5], 24.1%.

With `CC1OC(OC2C(O)C(OCCc3ccc(O)c(O)c3)OC(CO)C2OC(=O)/C=C/c2ccc(O)c(O)c2)C(O)C(O)C1O` (stereo not given), the growth inhibition was -9.8% in assay [1]; -3% in assay [2]; 8.25% in assay [3]; -2.7% in assay [4]; 20.8% in assay [5].
